Experimental data from the supplement of paper PMC6555819.

Columns and labels:
Experiment in all cases: PBM binding z-score (relative to random genomic background probes); higher = stronger binding; sequences stand for … in GC…GCGATTGACAGCGTAGAATGAAGG
[1] = tested on: FXR:RXRa (NR concentration 270 nM, RXRa partner concentration 90 nM)
In short: (§1)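 Ligand-free nuclear receptor dimers were bound for 1 h to custom Agilent 4×180K protein-binding microarrays. Detection used antibodies against each partner (one per run). Binding z-scores rest on regression-normalized fluorescence, with random background probes as the reference.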

[2] = tested on: LXRa:RXRa (NR concentration 270 nM, RXRa partner concentration 90 nM)
In short: as §1

[3] = tested on: LXRa homodimer (NR concentration 270 nM)
In short: as §1

[4] = tested on: LXRb:RXRa (NR concentration 270 nM, RXRa partner concentration 90 nM)
In short: as §1

[5] = tested on: LXRb homodimer (NR concentration 270 nM)
In short: as §1

[6] = tested on: PPARa:RXRa (NR concentration 270 nM, RXRa partner concentration 90 nM)
In short: as §1

[7] = tested on: PPARg:RXRa (NR concentration 180 nM, RXRa partner concentration 90 nM)
In short: as §1

[8] = tested on: PPARg:RXRa 270nM:90nM, anti-RXR (NR concentration 270 nM, RXRa partner concentration 90 nM)
In short: as §1

[9] = tested on: PPARg:RXRa 30nM:10nM, anti-RXR (NR concentration 30 nM, RXRa partner concentration 10 nM)
In short: as §1

[10] = tested on: PPARg:RXRa 90nM:30nM, anti-RXR (NR concentration 90 nM, RXRa partner concentration 30 nM)
In short: as §1

[11] = tested on: PPARg:RXRa DBDmut IVT, anti-RXR (DBD mutation: RXRa K156A/R161A, NR concentration 270 nM, RXRa partner concentration 90 nM)
In short: as §1

[12] = tested on: PPARg:RXRa IVT, anti-PPARg (NR concentration 270 nM, RXRa partner concentration 90 nM)
In short: as §1

[13] = tested on: PPARg DBDmut:RXRa IVT, anti-PPARg (DBD mutation: PPARg1 K132A/R137A, NR concentration 270 nM, RXRa partner concentration 90 nM)
In short: as §1

[14] = tested on: PPARg DBDmut IVT, anti-PPARg (DBD mutation: PPARg1 K132A/R137A, NR concentration 270 nM)
In short: as §1

[15] = tested on: PPARg homodimer (NR concentration 180 nM)
In short: as §1

[16] = tested on: PXR:RXRa (NR concentration 270 nM, RXRa partner concentration 90 nM)
In short: as §1

[17] = tested on: PXR homodimer (NR concentration 270 nM)
In short: as §1

[18] = tested on: RARa:RXR (NR concentration 270 nM, RXRa partner concentration 90 nM)
In short: as §1

[19] = tested on: RARa homodimer (NR concentration 270 nM)
In short: as §1

[20] = tested on: RARb:RXRa (NR concentration 270 nM, RXRa partner concentration 90 nM)
In short: as §1

Sequence | PBM binding z-score [1] | PBM binding z-score [2] | PBM binding z-score [3] | PBM binding z-score [4] | PBM binding z-score [5] | PBM binding z-score [6] | PBM binding z-score [7] | PBM binding z-score [8] | PBM binding z-score [9] | PBM binding z-score [10] | PBM binding z-score [11] | PBM binding z-score [12] | PBM binding z-score [13] | PBM binding z-score [14] | PBM binding z-score [15] | PBM binding z-score [16] | PBM binding z-score [17] | PBM binding z-score [18] | PBM binding z-score [19] | PBM binding z-score [20]
ATCTCTAGATAAAGTTCAGTGAAAGATCGATAGA | 0.465 | 1.1 | 1.05 | 0.684 | 0.314 | 1.48 | 2.39 | 3.45 | 1.46 | 3.1 | -0.492 | 0.294 | 0.931 | 0.898 | 0.994 | 1.36 | 1.39 | 0.786 | 1.06 | 2.17
CGAACTAGGTCATTGACCGGACAGTGAATAGTAA | 5.26 | 4.95 | 2.4 | 3.37 | 0.0098 | 4.46 | 7.14 | 6.07 | 3.06 | 5.48 | 8.08 | 8.12 | 0.655 | 0.319 | 0.696 | 1.2 | -0.102 | 1.93 | 0.169 | 3.61
CGTCCAAGGTCAAATGTCAGTGAAGAGATGACGG | 7.54 | 5.76 | 1.47 | 4.6 | 2.22 | 6.09 | 6.34 | 6.37 | 3.35 | 5.7 | 3.67 | 4.11 | 0.495 | -0.392 | 2.49 | 4.82 | 1 | 5.67 | 0.72 | 5.38
CTCCCAAGGTGAACAAGGTCGTTGATTACTATTC | 1.08 | 1.47 | 0.177 | 1.84 | -0.42 | 2.36 | 0.575 | 1.07 | 0.0592 | 0.823 | 1.99 | 2.07 | -0.441 | -0.154 | 0.903 | 2.42 | 1.92 | 2.14 | -0.0783 | 2.03
TCTTGTAGATCAGCAGGCTAAGAAAGCTGGCCAA | -0.304 | -0.495 | -0.573 | -0.216 | -0.933 | 0.0616 | -0.735 | 0.857 | 2.22 | 1.47 | 1.35 | 0.0627 | -0.91 | -0.15 | -1.56 | -0.333 | -0.655 | -0.459 | -0.665 | -0.469
CCTACTGGGCCATCCGGTCATTGATATCAACGTT | 0.445 | 0.184 | 1.03 | 0.144 | 0.244 | 1.37 | 1.4 | 2.5 | 0.753 | 1.81 | 3.87 | 4.21 | -0.352 | -0.431 | 0.811 | -0.0327 | -0.0108 | 0.187 | -0.315 | 1.42
GGAACGAGGGAAAGTTGATAGCAGAGTTTGATGG | -0.31 | -0.575 | -0.354 | -0.799 | -0.711 | -0.252 | 0.626 | 0.9 | 0.276 | 0.845 | 0.0988 | -0.37 | -0.287 | -0.305 | 0.398 | -0.176 | 0.056 | -0.338 | -0.00431 | -0.247
CCTACTGGGCCATGAGGTCATTGATATCAACGTT | 3.57 | 2.77 | 1.87 | 3.24 | -0.168 | 4.19 | 4.59 | 4.66 | 2.55 | 4.53 | 4.24 | 5.54 | 0.512 | -0.0861 | 2.41 | 4.71 | 3.85 | 4.49 | 0.257 | 2.91
CCTACTGGGCCATTCTGAGGTCATTGATCATATG | 2.12 | 3.35 | 4.95 | 2.83 | 0.173 | 3.25 | 1.63 | 2.38 | 0.733 | 1.84 | 4.08 | 4.24 | 0.979 | -0.299 | 1.5 | 4.42 | 3.46 | 3.85 | -0.372 | 2.57
AAACCAAGGTGATCGTGAGGTCGTTGATACTAAC | 1.87 | 1.29 | 0.284 | 1.13 | -0.456 | 1.54 | 0.386 | 0.544 | -0.322 | 0.389 | 0.846 | 1.19 | 0.252 | 0.247 | 0.649 | 3.05 | 1.5 | 2.16 | -0.27 | 1.24
TGAATGAGGTTAAGGATCAGGGAACGTGGCGTCG | 1.99 | 1.74 | -0.343 | 1.01 | 0.386 | 3.28 | 3.12 | 4.57 | 2.71 | 4.12 | 1.6 | 2.61 | 0.781 | -0.105 | 0.99 | 1.08 | -0.0179 | 2.08 | 0.367 | 2.03
TCTTGTAGATCAGCTGGTTAAGAAAGCTGGCCAA | 0.0372 | -0.146 | -0.717 | -0.0754 | -0.836 | 0.363 | -1.11 | 1.04 | 2.43 | 1.75 | 1.46 | -0.0157 | -0.253 | -0.0877 | -0.903 | 0.0917 | -0.51 | 0.0228 | -0.485 | -0.526
TGTCAAAGTTCAAAGGTAACGCAAGTATCCACAC | 7.39 | 6.39 | 4.52 | 4.83 | 1.75 | 6.18 | 9.31 | 8.11 | 5.51 | 7.89 | 0.302 | 4.95 | 0.987 | 0.888 | 3.82 | 6.07 | 4.47 | 7.09 | 1.84 | 5.19
GGAACGAGGGCATTGGAGTTGATAGCATGGCGAT | 0.624 | 1.25 | -0.304 | -0.0971 | -0.75 | 1.36 | 0.831 | 0.611 | -0.313 | -0.0775 | 3.13 | 1.96 | -0.193 | -0.133 | 0.272 | 2.48 | 0.836 | 0.409 | -0.598 | 1.72
TTACCAAGGTGAGCTGAGGTCGTTGAGCCAACTC | 1.91 | 1.27 | -0.402 | 0.809 | -1.19 | 1.84 | -0.225 | 0.876 | -0.207 | 0.236 | 0.949 | 1.75 | -0.809 | -0.728 | -0.0553 | 5.03 | 0.369 | 2.08 | -0.816 | 1.76
TTATATAGGTAATACAGGTGAAAGTCGGCATCTA | 0.622 | 1.12 | 0.509 | 0.772 | 0.539 | 2.7 | 3.5 | 3.07 | 2.07 | 2.5 | 6.01 | 5.97 | 1.64 | 2.72 | 1.34 | 0.367 | 0.343 | 0.639 | 1.4 | 0.616
AGAATGAGGTTATACGCAGATCAGGGAAGAAAGT | 2.11 | 2.13 | -0.247 | 1.68 | -0.102 | 3.39 | 1.58 | 2.01 | 0.827 | 1.45 | 2.73 | 2.31 | 1.31 | 0.997 | 0.831 | 1.14 | 0.481 | 1.59 | 0.675 | 1.52
CGGCCAAGGTCAGAGAGGTCAGTGAATGCCGAGT | 6.02 | 5.04 | 2.26 | 4.41 | -0.527 | 4.79 | 3.72 | 4.34 | 0.655 | 2.75 | 3.09 | 3.49 | -0.798 | -1.36 | 3.78 | 5.99 | 12 | 5.43 | 1.18 | 5.21
ATATGTAGGTTTGCTGGGGTCATTCAGACTAGGC | 3.58 | 3.85 | 1.58 | 4.47 | 1.4 | 4.53 | 2.69 | 3.1 | 0.969 | 2.19 | 3.16 | 3.12 | 1.39 | 1.41 | 1.83 | 5.71 | 7.95 | 4.72 | 1 | 2.53
